Results filed as inconclusive are left out. A call without a number means that no potency is given here. A number with no mark means an inactive call. The source made the active and inactive calls. Unless noted, the call rests on the fitted dose curve; in most records, active means well fitted curve in the direction sought with a large enough effect; inconclusive means small, poorly fitted or top-dose-only effect, or another doubt; inactive means no such curve, though single readings can be large; an effect the other way counts as inactive or inconclusive.
How the values were obtained:
[1] = S16 Schwann cell viability assay (CellTiter-Glo assay) (AID 624031);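 further: cellular ATP luminescence as a viability measure; nearly all actives have a fitted effect of over 70% in size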
Method in brief: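 Untransfected S16 rat Schwann cells; compound 24 h, 37 °C/5% CO2; CellTiter-Glo ATP luminescence. % activity vs no-cell wells and DMSO controls (0%); concentration-effect curves classed by r2, response magnitude, activity.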

CP194 = test: qHTS profiling for inhibitors of Plasmodium falciparum proliferation (AID 504749); further: nearly all actives have a fitted effect of over 60% in size; further: potency means the concentration at half of the fitted maximal effect; conditions: P. falciparum in erythrocytes, SYBR Green DNA, 72 h; series mostly up to 12.8 µM
Method in brief: (§1)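 Infected RBCs, 0.3% parasitemia/2.5% Hct final; cpd 72 h, 37 C, 5% CO2; lysis buffer with saponin/triton/SYBR Green I, o/n RT dark; FI 485/535; norm. to artemisinin (0.29 uM) and DMSO.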

CP201 = test: as above; conditions: P. falciparum in erythrocytes, SYBR Green DNA, 72 h; series mostly up to 12.8 µM
Method in brief: as §1

CP211 = test: as above; conditions: P. falciparum in erythrocytes, SYBR Green DNA, 72 h; series mostly up to 12.8 µM
Method in brief: as §1

CP215 = test: as above; conditions: P. falciparum in erythrocytes, SYBR Green DNA, 72 h; series mostly up to 12.8 µM
Method in brief: as §1

CP291 = test: as above; conditions: P. falciparum in erythrocytes, SYBR Green DNA, 72 h; series mostly up to 12.8 µM
Method in brief: as §1

CP315 = test: as above; conditions: P. falciparum in erythrocytes, SYBR Green DNA, 72 h; series mostly up to 12.8 µM
Method in brief: as §1

DIV17 = test: as above; conditions: P. falciparum in erythrocytes, SYBR Green DNA, 72 h; series mostly up to 12.8 µM
Method in brief: as §1

GB4 = test: as above; conditions: P. falciparum in erythrocytes, SYBR Green DNA, 72 h; series mostly up to 12.8 µM
Method in brief: as §1

PC26 = test: as above; conditions: P. falciparum in erythrocytes, SYBR Green DNA, 72 h; series mostly up to 12.8 µM
Method in brief: as §1

[2] = target: Cytochrome P450 2C19 (Homo sapiens) (UniProt P33261); test: qHTS Assay for Inhibitors and Substrates of Cytochrome P450 2C19 (AID 899); further: nearly all actives have a fitted effect of over 60% in size
Sequence of Cytochrome P450 2C19 (Homo sapiens) (P33261 whole entry, looked up): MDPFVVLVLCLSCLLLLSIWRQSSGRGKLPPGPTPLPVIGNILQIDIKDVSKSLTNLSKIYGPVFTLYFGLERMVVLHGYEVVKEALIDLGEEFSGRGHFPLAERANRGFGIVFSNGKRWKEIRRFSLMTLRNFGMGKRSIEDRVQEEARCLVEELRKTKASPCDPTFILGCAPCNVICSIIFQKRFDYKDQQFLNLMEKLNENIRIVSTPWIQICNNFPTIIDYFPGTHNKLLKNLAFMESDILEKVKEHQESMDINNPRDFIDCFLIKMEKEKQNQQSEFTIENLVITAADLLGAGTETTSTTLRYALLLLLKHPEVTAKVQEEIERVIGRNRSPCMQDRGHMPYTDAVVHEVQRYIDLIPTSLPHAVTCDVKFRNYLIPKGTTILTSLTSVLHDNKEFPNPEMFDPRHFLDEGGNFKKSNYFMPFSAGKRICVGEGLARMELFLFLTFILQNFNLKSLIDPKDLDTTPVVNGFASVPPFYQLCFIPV
Method in brief: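 Reactions contain 5nM enzyme, 10uM Luciferin-H EGE (KM) and 50mM KPO4; compound preincubates 10 min at 37C, NADPH regeneration starts turnover for 60 min. Luminescence after detection reagent gives activity.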

CP237 = test: qHTS profiling for inhibitors of Plasmodium falciparum proliferation (AID 504749); further: nearly all actives have a fitted effect of over 60% in size; further: potency means the concentration at half of the fitted maximal effect; conditions: P. falciparum in erythrocytes, SYBR Green DNA, 72 h; series mostly up to 12.8 µM
Method in brief: as §1

P94_40 = test: as above; conditions: P. falciparum in erythrocytes, SYBR Green DNA, 72 h; series mostly up to 12.8 µM
Method in brief: as §1

W2 = test: as above; conditions: P. falciparum in erythrocytes, SYBR Green DNA, 72 h; series mostly up to 12.8 µM
Method in brief: as §1

[3] = S16 Schwann cell PMP22 intronic element beta-lactamase assay (AID 624044; calls by dose curve; further: nearly all actives have a fitted effect of over 15% in size)
Method in brief: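 Rat S16 Schwann cells with beta-Lac driven by a PMP22 intronic element, compound-treated 24 h at 37 °C. LiveBLAzer FRET B/G read: 460 nm normalized to potassium clavulanate vs DMSO; 535 nm FRET as viability; concentration-effect curves classified.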

DFO2036 = test: qHTS profiling for inhibitors of Plasmodium falciparum proliferation (AID 504749); further: nearly all actives have a fitted effect of over 60% in size; further: potency means the concentration at half of the fitted maximal effect; conditions: P. falciparum in erythrocytes, SYBR Green DNA, 72 h; series mostly up to 12.8 µM
Method in brief: as §1

[4] = target: Cytochrome P450 2D6 (Homo sapiens) (UniProt P10635); test: qHTS Assay for Inhibitors and Substrates of Cytochrome P450 2D6 (AID 891)
Sequence of Cytochrome P450 2D6 (Homo sapiens) (P10635 whole entry, looked up): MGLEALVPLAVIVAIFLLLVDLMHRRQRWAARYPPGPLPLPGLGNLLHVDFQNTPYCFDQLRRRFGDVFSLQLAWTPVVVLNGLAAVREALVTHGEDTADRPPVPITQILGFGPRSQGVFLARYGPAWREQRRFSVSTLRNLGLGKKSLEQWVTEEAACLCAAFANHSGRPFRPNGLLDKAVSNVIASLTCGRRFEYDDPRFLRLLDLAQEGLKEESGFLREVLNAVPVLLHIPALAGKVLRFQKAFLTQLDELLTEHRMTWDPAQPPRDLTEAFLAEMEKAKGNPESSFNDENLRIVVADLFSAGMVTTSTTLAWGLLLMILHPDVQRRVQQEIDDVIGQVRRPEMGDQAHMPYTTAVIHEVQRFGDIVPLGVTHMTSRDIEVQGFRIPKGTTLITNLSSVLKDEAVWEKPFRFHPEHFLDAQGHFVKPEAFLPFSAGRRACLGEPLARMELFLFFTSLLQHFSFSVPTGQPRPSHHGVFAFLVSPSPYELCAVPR
Method in brief: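 Human CYP2D6 (5 nM) with 30 uM Luciferin-ME EGE (at Km) in 100 mM KPO4, compound preincubated 10 min, then NADPH regeneration system for 60 min at room temperature. Luciferin read by luminescence; normalized to 1.43 uM quinidine.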

[5] = target: Cytochrome P450 2C9 (Homo sapiens) (UniProt P11712); test: qHTS Assay for Inhibitors and Substrates of Cytochrome P450 2C9 (AID 883); further: nearly all actives have a fitted effect of over 60% in size
Sequence of Cytochrome P450 2C9 (Homo sapiens) (P11712 whole entry, looked up): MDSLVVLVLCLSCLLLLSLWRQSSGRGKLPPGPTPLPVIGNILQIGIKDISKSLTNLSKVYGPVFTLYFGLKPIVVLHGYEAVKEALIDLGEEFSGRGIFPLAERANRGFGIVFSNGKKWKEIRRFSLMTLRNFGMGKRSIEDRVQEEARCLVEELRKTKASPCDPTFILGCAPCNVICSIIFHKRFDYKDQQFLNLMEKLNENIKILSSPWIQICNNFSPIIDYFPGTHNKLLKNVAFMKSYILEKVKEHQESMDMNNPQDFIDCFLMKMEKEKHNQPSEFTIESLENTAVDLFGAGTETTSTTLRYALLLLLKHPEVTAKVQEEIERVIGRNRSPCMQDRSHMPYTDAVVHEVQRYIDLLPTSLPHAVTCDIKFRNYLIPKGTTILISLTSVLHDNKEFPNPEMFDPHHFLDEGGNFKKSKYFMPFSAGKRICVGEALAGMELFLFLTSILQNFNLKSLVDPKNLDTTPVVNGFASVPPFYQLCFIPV
Method in brief: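 Turnover of Luciferin-H (100uM, KM) by 10nM human CYP2C9 was measured over 60 min at 37C with NADPH regeneration; inhibitors and some substrates reduce luminescence. Data normalized to sulphaphenazole 57uM.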

## O=C1O[C@H](CN2CCOCC2)CN1/N=C\c1ccc([N+](=O)[O-])o1
[1]
  outcome: inactive
CP194
  Potency: inactive
CP201
  Potency: inactive
CP211
  Potency: inactive
CP215
  Potency: inactive
CP291
  Potency: inactive
CP315
  Potency: inactive
DIV17
  Potency: inactive
GB4
  Potency: inactive
PC26
  Potency: inactive

## CCOC(=O)[C@H](CCc1ccccc1)N[C@@H](C)C(=O)N1[C@H](C(=O)O)C[C@H]2CCC[C@@H]21
[2]
  outcome: inactive
[1]
  outcome: inactive
CP194
  Potency: inactive
CP201
  Potency: inactive
CP211
  Potency: inactive
CP215
  Potency: inactive
CP237
  Potency: inactive
CP291
  Potency: inactive
CP315
  Potency: inactive
DIV17
  Potency: inactive
GB4
  Potency: inactive
P94_40
  Potency: inactive
PC26
  Potency: inactive
W2
  Potency: inactive

## CO[C@H]1[C@@H](OC(N)=O)[C@H](O)[C@@H](Oc2ccc3c(O)c(NC(=O)c4ccc(O)c(CC=C(C)C)c4)c(=O)oc3c2C)OC1(C)C
CP194
  Potency: inactive
CP201
  Potency: inactive
CP211
  Potency: inactive
CP215
  Potency: inactive
CP237
  Potency: inactive
CP291
  Potency: inactive
CP315
  Potency: inactive
DIV17
  Potency: inactive
GB4
  Potency: inactive
P94_40
  Potency: inactive
PC26
  Potency: inactive

## C=CCN1C(=CCO)[C@H]2C[C@H]3[C@@H]1CC[C@@]31c3ccccc3N3C=C4[C@@H]5N(/C=C/2[C@H]31)c1ccccc1[C@]51CC[C@H]2[C@H]1C[C@@H]4/C(=C/CO)N2CC=C
[3]
  Potency: inactive
CP194
  Potency: inactive
CP201
  Potency: inactive
CP211
  Potency: inactive
CP215
  Potency: inactive
CP237
  Potency: inactive
CP291
  Potency: inactive
CP315
  Potency: inactive
DFO2036
  Potency: inactive
DIV17
  Potency: inactive
GB4
  Potency: inactive
P94_40
  Potency: inactive
PC26
  Potency: inactive
W2
  Potency: inactive

## CC[N+](CC)(CC)CC[C@](O)(c1ccccc1)C1CCCCC1
[4]
  Potency: 20 nM (active)
[1]
  outcome: inactive
[3]
  Potency: inactive
CP194
  Potency: inactive
CP201
  Potency: inactive
CP211
  Potency: inactive
CP215
  Potency: inactive
CP237
  Potency: inactive
CP315
  Potency: inactive
DFO2036
  Potency: inactive
DIV17
  Potency: inactive
GB4
  Potency: inactive
P94_40
  Potency: inactive

## CC(C)(C)NC[C@H](O)COc1cccc2c1CCC(=O)N2
[1]
  outcome: inactive
CP194
  Potency: inactive
CP201
  Potency: inactive
CP211
  Potency: inactive
CP215
  Potency: inactive
CP237
  Potency: inactive
CP291
  Potency: inactive
CP315
  Potency: inactive
DIV17
  Potency: inactive
GB4
  Potency: inactive
P94_40
  Potency: inactive
PC26
  Potency: inactive
W2
  Potency: inactive

## COc1cc(N)c(Cl)cc1C(=O)N[C@H]1CCN(CCCOc2ccc(F)cc2)C[C@H]1OC
[5]
  outcome: inactive
[2]
  outcome: inactive
[1]
  outcome: inactive
[3]
  Potency: inactive
CP215
  Potency: inactive
CP315
  Potency: inactive
P94_40
  Potency: 3.16 µM (active)
W2
  Potency: 5.1 µM (active)

## Cc1cccc(C)c1NC(=O)[C@H](C)N
[1]
  outcome: inactive
[3]
  Potency: inactive
CP237
  Potency: inactive
DFO2036
  Potency: inactive
P94_40
  Potency: inactive
W2
  Potency: inactive

## CCC(=O)O[C@@H]1[C@H](C)O[C@H](O[C@H]2[C@@H](N(C)C)[C@H](O)[C@@H](O[C@@H]3[C@@H](CC=O)C[C@@H](C)[C@@H](O)/C=C\C=C/C[C@@H](C)OC(=O)C[C@@H](OC(=O)CC)[C@H]3OC)O[C@H]2C)C[C@]1(C)O
[3]
  Potency: inactive
DFO2036
  Potency: inactive
GB4
  Potency: inactive
PC26
  Potency: inactive
W2
  Potency: 2.03 µM (active)

## CC(=O)OCC(=O)[C@@]1(O)CC[C@@H]2[C@H]3CCC4=CC(=O)C=C[C@]4(C)[C@]3(F)[C@@H](O)C[C@@]21C
[1]
  outcome: inactive
[3]
  Potency: inactive
CP194
  Potency: inactive
CP201
  Potency: inactive
CP211
  Potency: inactive
CP215
  Potency: inactive
CP237
  Potency: inactive
CP291
  Potency: inactive
CP315
  Potency: inactive
DFO2036
  Potency: inactive
DIV17
  Potency: inactive
GB4
  Potency: inactive
PC26
  Potency: inactive
W2
  Potency: inactive

## C[N+]12CCC(CC1)[C@@H](OC(=O)C(O)(c1ccccc1)c1ccccc1)C2
CP237
  Potency: inactive
DFO2036
  Potency: inactive
P94_40
  Potency: inactive
W2
  Potency: inactive

## O=C(NC[C@@H](O)CO)c1c(I)c(C(=O)NC[C@@H](O)CO)c(I)c(N(CCO)C(=O)CO)c1I
[1]
  outcome: inactive
[3]
  Potency: inactive
CP194
  Potency: inactive
CP201
  Potency: inactive
CP211
  Potency: inactive
CP215
  Potency: inactive
CP237
  Potency: inactive
CP291
  Potency: inactive
CP315
  Potency: inactive
DFO2036
  Potency: inactive
DIV17
  Potency: inactive
GB4
  Potency: inactive
PC26
  Potency: inactive
W2
  Potency: inactive
